In the library only some 2.9% were active in any assay of this set; here they are far more common.
DRD3 agonist: agonists of human D3 dopamine receptor; actives 0.58% (n = 410,000); D3R DiscoveRx beta-arrestin cells, luminescence, 90 min; max activation, %; P35462; AID 652048; in the data active = max activation above about 30%; also: 0% is about no effect
Target sequence (P35462 whole entry, looked up): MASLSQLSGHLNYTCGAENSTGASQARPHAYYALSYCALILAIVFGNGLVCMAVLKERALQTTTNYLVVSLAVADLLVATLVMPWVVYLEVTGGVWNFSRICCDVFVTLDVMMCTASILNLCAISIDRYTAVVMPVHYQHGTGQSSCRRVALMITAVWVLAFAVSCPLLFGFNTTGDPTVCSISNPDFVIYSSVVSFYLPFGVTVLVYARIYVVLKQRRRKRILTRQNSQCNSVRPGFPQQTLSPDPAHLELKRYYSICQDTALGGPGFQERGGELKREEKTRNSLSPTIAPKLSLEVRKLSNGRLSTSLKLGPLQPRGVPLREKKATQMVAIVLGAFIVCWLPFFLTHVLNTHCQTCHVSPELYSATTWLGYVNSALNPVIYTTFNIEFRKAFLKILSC
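Agonist mode: compounds and dopamine controls were applied to plated cells for 90 min at 37 degrees C after an overnight attachment at 1500 cells/well. Luminescent read-out followed 30 - 60 minutes at room temperature with DiscoveRx detection reagent.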
a7 integrin act: integrin-mediated muscular dystrophy alleviation activation; alpha7betagal myoblasts, beta-gal FDG fluorescence, 48 h; Potency, µM (top dose mostly 38.3 µM), for inactives: at the top dose activation, usual class: activators; actives 0.064% (n = 350,000); AID 624291; active = well fitted activation curve with a large enough effect; inconclusive = small, poorly fitted or top-dose-only effect; inactive = no such curve, though single readings can be large or run the other way;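 also: potency is read from the fitted curve at half-maximal effect; 100% = response of the positive control SU9516; nearly all actives have a fitted effect of over 60% in size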
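Alpha7betagal+/- myoblasts (passage 13) were plated 16-24 hr, then exposed to compounds (1:260 dilution of DMSO stock) for 48 hours at 37C. After MPER lysis, β-galactosidase reporter activity was read as FDG fluorescence (ex 480/em 540) after 30 minutes.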
DRD3 antagonist: antagonists of human D3 dopamine receptor; D3R cells, DiscoveRx beta-arrestin luminescence, antagonist mode; hits give low values; actives 2.5% (n = 360,000); P35462; AID 652054; max response, negative = inhibition, %; in the data active = max response below about -50%; inconclusive = no clear call, values can overlap the other calls; also: % is scaled to controls: 0 for no effect and ±100 for the full control effect
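Cells plated overnight at 1500 cells/well, then exposed to library compounds with dopamine controls for 90 minutes at 37 degrees C. DiscoveRx reagent added for 30–60 minutes at room temperature; luminescence read, quantitative HTS format.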
* = called active by the depositor.

Results for Cc1ccc(CN(C)C(=O)c2cccc(S(=O)(=O)N3CCc4ccccc43)c2)cc1 ?
DRD3 agonist: -19.2; a7 integrin act: -2.7%; DRD3 antagonist: -52.4*

Results for Cc1cc(O)c(C(=O)/C=C/c2ccc(Cl)cc2)c(=O)o1 ?
DRD3 agonist: -6.7; a7 integrin act: 3.8%; DRD3 antagonist: -24.7

How did COc1ccc(N2CCN(C(=O)Cc3ncc(C(F)(F)F)cc3Cl)CC2)cc1 do in these assays?
DRD3 agonist: -4.5; a7 integrin act: 2.5%; DRD3 antagonist: 21.4

What do the screens show for `O=S(=O)(N/N=C\c1ccc2c(c1)OCO2)c1ccc(F)cc1`?
DRD3 agonist: 2.9; a7 integrin act: -16.0%; DRD3 antagonist: -4.3

Results for Cc1cccc(OCCCC(=O)NNC(=O)CCN2CCN(c3ccccc3)CC2)c1 ?
DRD3 agonist: 5.0; a7 integrin act: -28.4%; DRD3 antagonist: -8.1

How did COc1cccc(C2C(C(=O)Nc3ccc(C)cc3C)=C(C)Nc3nc4ccccc4n32)c1OC (stereo not given) do in these assays?
DRD3 agonist: 2.8

How did Cc1ccc2c(c1)/C(=C/c1ccccc1F)C(=O)N2 do in these assays?
DRD3 agonist: 0.1; a7 integrin act: 0.0%; DRD3 antagonist: 13.2

How did O=C(c1ccc(Br)s1)N1CCN(S(=O)(=O)c2ccccc2)CC1 do in these assays?
DRD3 agonist: -15.3; a7 integrin act: 3.1%; DRD3 antagonist: -12.8

How did Cc1cccc(NC(=O)CCn2cnnn2)c1 do in these assays?
DRD3 agonist: 5.3; a7 integrin act: 6.8%; DRD3 antagonist: 5.7

How did Cc1cnc(CN(C)C(=O)c2ccc3oc(Cc4ccc(Cl)cc4)nc3c2)[nH]1 do in these assays?
DRD3 agonist: -5.5; a7 integrin act: 4.7%; DRD3 antagonist: -56.9*

How did CCC1CCC(c2nnc(-c3ccc(Br)cc3)o2)CC1 (stereo not given) do in these assays?
DRD3 agonist: 2.4; a7 integrin act: 22.2%; DRD3 antagonist: -21.3

What do the screens show for `COc1cccc(-n2c(=O)n(Cc3ccccc3)c(=O)c3[nH]cnc32)c1C`?
DRD3 agonist: -7.2; a7 integrin act: 6.2%; DRD3 antagonist: -10.0

How did COc1ccc(CNC(=O)COc2cc3c(c4oc(=O)cc(C)c24)CCC(C)(C)O3)cc1 do in these assays?
DRD3 agonist: 35.8*; a7 integrin act: -5.0%; DRD3 antagonist: 23.6

Results for COc1ccc(CSc2nc3ccncc3n2CC(=O)Nc2ccc(C)c(F)c2)cc1 ?
DRD3 agonist: -9.9

What do the screens show for `Cc1ccc(S(=O)(=O)N2C(=O)CCC2C(=O)Nc2ccc3c(c2)OCCO3)cc1` (stereo not given)?
DRD3 agonist: -6.1; a7 integrin act: 18.3%; DRD3 antagonist: -65.5*

How did Cc1ccc2nc(-c3ccc(NC(=O)COc4ccc(Cl)c(C)c4)cc3)sc2c1 do in these assays?
DRD3 agonist: 61.0*

How did O=C(O)c1ccc(/C=N\Nc2ccc(S(=O)(=O)N3CCOCC3)cc2[N+](=O)[O-])cc1 do in these assays?
DRD3 agonist: 3.3; a7 integrin act: -12.3%; DRD3 antagonist: -1.5

How did COC(=O)CSc1n[nH]c(=S)s1 do in these assays?
DRD3 agonist: -1.5; a7 integrin act: 0.0%; DRD3 antagonist: -67.8*

What do the screens show for `COc1cc(CN2CCc3ccccc3C2)ccc1O`?
DRD3 agonist: -22.0; a7 integrin act: -52.4%; DRD3 antagonist: -90.2*

What do the screens show for `O=C(NC1CCCCC1)c1ccc(OC2CCN(Cc3ccccn3)CC2)cc1`?
DRD3 agonist: -17.4; a7 integrin act: 4.4%; DRD3 antagonist: -6.4

Results for COc1ccc2cc(CN(CC3CCCO3)S(=O)(=O)c3ccccc3Cl)c(=O)[nH]c2c1 (stereo not given) ?
DRD3 agonist: 7.7; a7 integrin act: -21.4%; DRD3 antagonist: -15.6

How did COC(=O)CSc1ncnc2c1sc1nc(N3CCOCC3)c3c(c12)CCCC3 do in these assays?
DRD3 agonist: 1.9; a7 integrin act: 4.0%; DRD3 antagonist: -11.3

Results for O=C(COC(=O)C1=COCCO1)Nc1ccc(F)cc1 ?
DRD3 agonist: 4.0; a7 integrin act: 13.1%; DRD3 antagonist: 2.9

How did CCc1nnc(NS(=O)(=O)c2ccc(NC(=S)NC(=O)c3ccccc3)cc2)s1 do in these assays?
DRD3 agonist: 1.0; a7 integrin act: -2.6%; DRD3 antagonist: -29.3

What do the screens show for `O=C(Nc1cccc(N=Cc2cc(Br)cc(Br)c2O)c1)c1ccco1`?
DRD3 agonist: 11.3; a7 integrin act: -41.4%; DRD3 antagonist: -61.1*

Source: PubChem (National Center for Advancing Translational Sciences (NCATS))
